A selection: hits, their analogues and other compounds. The true share with any hit is near 12%.
G9a inh: qHTS Assay for Inhibitors of Histone Lysine Methyltransferase G9a; Histone-lysine N-methyltransferase EHMT2 (Homo sapiens), Q96KQ7; G9a H3K9 monomethylation, AlphaScreen, 2 h; Potency, µM (highest dose often 102 µM), inactives show at the highest dose activity, negative = inhibition, usual class: inhibitors; actives 8.8% (n = 350,000); note: potency is the fitted concentration of half-maximal effect; % is set by controls: 0 for no effect and ±100 for the full control effect; nearly all actives have a fitted effect of over 75% in size
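G9a (20 nM) was preincubated 15 min with compound, then reacted 2 h at room temperature with 500 nM biotin-H3K9 peptide and 20 µM SAM. Monomethyl-H3K9 detected by AlphaScreen using anti-H3K9me1 antibody.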
PLK1 PBD block: qHTS for Inhibitors of PLK1-PDB (polo-like kinase 1 - polo-box domain): Primary Screen; AID 720504, 2013; Plk1 PBD binding of FITC phosphopeptide, fluorescence polarization; actives 2.8% (n = 360,000); Potency, µM, for inactives: max response, negative = inhibition, usual class: inhibitors; note: potency is the fitted concentration of half-maximal effect; series mostly up to about 57 µM; % is set by controls: 0 for no effect and ±100 for the full control effect; nearly all actives have a fitted effect of over 65% in size
PI5P4K alpha inh: qHTS for Inhibitors of phosphatidylinositol 5-phosphate 4-kinase (PI5P4K) | PI5P4Kalpha enzyme, ADP-Glo luminescence, 60 min; stronger effect = lower value | max response, % | actives 1.2% (n = 330,000) | AID 652105, 2013; active = max response of -50% or lower; inconclusive = between -30% and -50%; inactive = -30% or higher; note: value at the top dose of about 77 µM; % is set by controls: 0 for no effect and ±100 for the full control effect
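Quantitative HTS of the MLSMR library against PI5P4Kalpha with substrate. ATP added last at 5 microM final; room temperature, 60 minutes. Remaining ATP depleted, ADP converted and read as luminescence.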
JMJD2A Tudor: qHTS Assay for Inhibitors of JMJD2A-Tudor Domain. Lysine-specific demethylase 4A (Homo sapiens), O75164. AlphaScreen JMJD2A-Tudor / H3K4me3 peptide binding. Potency, µM (top dose mostly 114 µM), without a hit: top-dose activity change, negative = inhibition, most hits filed as inhibitors. actives 4.4% (n = 390,000). AID 504339, 2011; note: potency is the fitted concentration of half-maximal effect; % is set by controls: 0 for no effect and ±100 for the full control effect; nearly all actives have a fitted effect of over 50% in size
Target sequence (O75164 whole entry, looked up, the tested form may be a part): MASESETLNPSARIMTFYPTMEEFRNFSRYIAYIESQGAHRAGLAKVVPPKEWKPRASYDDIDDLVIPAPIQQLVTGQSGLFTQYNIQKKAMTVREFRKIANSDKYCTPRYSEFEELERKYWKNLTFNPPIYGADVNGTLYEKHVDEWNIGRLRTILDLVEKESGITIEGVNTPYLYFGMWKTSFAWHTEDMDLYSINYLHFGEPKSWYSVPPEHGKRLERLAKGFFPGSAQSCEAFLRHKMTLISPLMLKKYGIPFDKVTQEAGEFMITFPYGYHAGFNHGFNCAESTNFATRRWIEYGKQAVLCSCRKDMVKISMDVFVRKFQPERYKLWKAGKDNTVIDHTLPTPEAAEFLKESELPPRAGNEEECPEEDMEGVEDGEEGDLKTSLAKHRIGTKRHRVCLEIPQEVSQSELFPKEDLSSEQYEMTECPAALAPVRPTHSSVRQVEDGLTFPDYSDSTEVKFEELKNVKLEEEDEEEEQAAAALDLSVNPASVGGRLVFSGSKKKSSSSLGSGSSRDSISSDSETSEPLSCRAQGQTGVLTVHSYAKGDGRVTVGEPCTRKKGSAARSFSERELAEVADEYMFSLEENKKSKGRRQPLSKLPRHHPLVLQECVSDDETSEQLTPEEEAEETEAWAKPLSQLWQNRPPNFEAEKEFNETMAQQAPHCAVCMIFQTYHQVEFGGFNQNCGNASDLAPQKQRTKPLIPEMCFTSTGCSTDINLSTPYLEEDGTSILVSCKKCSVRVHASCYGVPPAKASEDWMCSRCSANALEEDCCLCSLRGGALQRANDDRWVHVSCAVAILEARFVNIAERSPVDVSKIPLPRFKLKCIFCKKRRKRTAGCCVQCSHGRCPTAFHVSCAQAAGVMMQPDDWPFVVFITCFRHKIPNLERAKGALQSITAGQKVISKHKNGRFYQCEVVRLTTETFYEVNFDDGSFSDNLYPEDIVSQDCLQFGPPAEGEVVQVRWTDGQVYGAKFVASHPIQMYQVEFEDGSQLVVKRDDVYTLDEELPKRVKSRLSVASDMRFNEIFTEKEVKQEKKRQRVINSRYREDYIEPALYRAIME
HP1b binding inh: HTS for Inhibitors of HP1-beta Chromodomain Interactions with Methylated Histone Tails. Chromobox protein homolog 1 (Homo sapiens), P83916. AlphaScreen HP1-beta / biotin-H3K9me3 peptide binding. Potency, µM (top dose mostly 114 µM), inactives show at the top dose activity change, negative = inhibition, usual class: inhibitors. actives 0.56% (n = 390,000). AID 540317, 2011; note: potency is the fitted concentration of half-maximal effect; nearly all actives have a fitted effect of over 70% in size
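AlphaScreen: HP1-beta (50 nM) preformed 30 min with biotin-H3(1-18)K9me3 peptide (50 nM) in PBS pH 7.4, 0.01% Tween-20. Compound added for 30 min at RT, then streptavidin donor/nickel chelate acceptor beads (10 ug/mL) for 30 min.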
BAZ2B inh: qHTS Assay for Inhibitors of BAZ2B | actives 4.4% (n = 360,000) | AlphaScreen BAZ2B-H3K14Ac peptide displacement | Bromodomain adjacent to zinc finger domain protein 2B (Homo sapiens), Q9UIF8 | AID 504333, 2011 | Potency, µM (doses to about 114 µM), for the others: at the top dose activity change, negative = inhibition, hits mostly inhibitors; note: potency is the fitted concentration of half-maximal effect; % is set by controls: 0 for no effect and ±100 for the full control effect; nearly all actives have a fitted effect of over 60% in size
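Complex of BAZ2B and biotin-H3K14Ac (50 nM apiece) forms over 30 min at RT, then faces library compounds up to 110 uM for another 30 min; AlphaScreen beads added, 20 min dark incubation, luminescence read.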
Numbers without * were called inactive; ? = inconclusive; nt = not tested or not shown; ! = a repeat was not active; [ ] = remark or other dose. Unless noted, calls come from the whole dose curve; as a rule, active = well fitted curve in the direction sought with a large enough effect; inconclusive = small, poorly fitted or top-dose-only effect, or another doubt; inactive = no such curve, though single readings can be large; an effect the other way counts as inactive or inconclusive.

SMILES	G9a inh	PLK1 PBD block	PI5P4K alpha inh	JMJD2A Tudor	HP1b binding inh	BAZ2B inh
CC(=O)c1ccc(NCC(=O)N2CCN(S(=O)(=O)c3ccccc3)CC2)cc1	22%[12.7 µM]	3%	-1	1%	34%	1%
Cc1c(C(c2cccc([N+](=O)[O-])c2O)c2c(C)n(C)n(-c3ccccc3)c2=O)c(=O)n(-c2ccccc2)n1C	13%[12.7 µM]	-2%	nt	-13%	36%	-6%
COc1ccc(C2/C(=C(\O)c3ccc(OC)c(Cl)c3)C(=O)C(=O)N2CCN(C)C)cc1 (stereo not drawn)	79µM*	-4%	9	-3%	30%	-4%
Clc1ccc(-c2nn3c(-c4cc(-c5ccccc5)n[nH]4)nnc3s2)cc1	nt	nt	nt	12%[57.1 µM]	10%[57 µM]	nt
COc1ccc(CCNC(=O)c2cc(=O)c3cc(C)c(C)cc3o2)cc1OC	-4%[59 µM]	nt	nt	-7%	33%	-9%
OC(CN1CCNCC1)Cn1c2ccccc2c2ccccc21 (stereo not drawn)	50µM*	-13%	0	-28%	12%	-19%
COc1ccc(-c2nc(S(=O)(=O)c3ccccc3)c(N3CCC(C)CC3)o2)cc1	3%[59 µM]	nt	nt	-20%	15%	-5%
CCN1CCN(CCC(=O)Nc2ccc(Br)cc2)CC1	-30%	-15%	4	-6%	33%	3%
CCc1ccccc1NC(=O)CC1NCCNC1=O (stereo not drawn)	9%[59 µM]	nt	nt	-9%	44%	4%
CC(C)(O)[C@H](O)COc1c2occc2cc2ccc(=O)oc12	1.4µM*	4%	0	-22%	-1%	-6%
O=c1oc2ccc3ccccc3c2cc1-c1nnc(Nc2cccc(C(F)(F)F)c2)s1	?	nt	nt	-11%	12%	2%
CSc1ccc(/C=N/N2CCN(Cc3ccc(Cl)cc3)CC2)cc1	?	-19%	2	?	-12%	22µM*
Cc1ccccc1Nc1nc(-c2sc(NC(=O)c3cccc(Cl)c3)nc2C)cs1	22µM*	nt	nt	nt	nt	89µM*
N#Cc1nc(-c2cccs2)oc1N1CCN(c2ccccc2)CC1	8.9µM*	-6%	nt	?	-20%	?
Cc1ccc(S(=O)(=O)NC(=O)c2ccc(Br)o2)cc1	35µM*!	4%	-5	-20%	35%	1%
CCS(=O)(=O)c1ccccc1C(=O)N(Cc1cccnc1)c1nc2cc(C)c(C)cc2s1	-43%[59 µM]	nt	nt	-36%	23%	?
CC(=O)Nc1ccc(S(=O)(=O)N2CCN3CCCC3C2)cc1 (stereo not drawn)	79µM*	0%	-2	-1%	30%	-9%
COC(=O)C1=CN(c2ccc(OC)cc2OC)C(N)=C(C#N)C1c1ccccc1F (stereo not drawn)	nt	-2%	-2	nt	nt	nt
CC1(C(=O)NS(=O)(=O)c2ccc(Br)cc2)CCN1C(=O)CCc1cccs1 (stereo not drawn)	nt	0%	-3	nt	nt	nt
O=C(Nc1ccc(N2CCCC2)c(Cl)c1)c1cccs1	28µM*	-6%	-7	45µM*	?	45µM*
O=C(CSc1ccccc1C(=O)O)c1ccc([N+](=O)[O-])cc1	20µM*	12µM*	?	20µM*	?	?
O=[N+]([O-])c1ccc(S(=O)(=O)Nc2ccc(-c3ccc(N4CCOCC4)nn3)cc2)cc1	9%[2.33 µM]	-11%	-6	-27%	12%	-3%
O=C(Cc1ccccc1F)Nc1cc(S(=O)(=O)N2CCOCC2)ccc1N1CCCC1	nt	-9%	4	-13%	19%	nt
Cc1cc(C(=O)c2ccc(C(C)(C)C)cc2)c(NC(=O)CCl)s1	32µM*	-11%	18	?	-11%	-32%
CCOCC(=O)Nc1ccc(S(=O)(=O)N2CCC(c3nc4ccccc4[nH]3)CC2)cc1	?	0%	0	-4%	28%	3%
SMILES	G9a inh	PLK1 PBD block	PI5P4K alpha inh	JMJD2A Tudor	HP1b binding inh	BAZ2B inh
O=C(Nc1nc(-c2ccc3c(c2)OCCO3)cs1)C1CCCC1	45µM*	-15%	-10	?	20%	?
COc1ccc2c(c1)OC[C@H]1[C@H]2N2C(=O)c3cc(F)ccc3NC(=O)[C@@]2(C)[C@H]1c1ccccc1	nt	3%	6	-24%	14%	nt
Fc1ccc(Cl)cc1/C=N/n1cnnc1SCc1ccccc1	-28%	-10%	1	-21%	9%	-31%
Cc1cnc(C(=O)OCC(=O)c2ccc(C)s2)cn1	0%[12.7 µM]	-8%	-1	-19%	29%	-7%
Cc1ccc(-n2c(Cn3nc(C(F)F)cc3C(F)F)n[nH]c2=S)cc1	1.1µM*	-6%	nt	79µM*	6%	3%
Cn1c(=O)n(C)c2cc(/C=N/NC(=O)c3ccc(Cl)cc3)ccc21	?	30µM*	-9	-7%[11.4 µM]	9%	1%
COCCNC(=O)CCCn1c(=O)[nH]c2ccsc2c1=O	7%[59 µM]	nt	nt	-6%	25%	0%
Cc1nc2nc(C)c(NS(=O)(=O)c3ccc(C4CCCCC4)cc3)c(=O)n2[nH]1	?	-10%	-4	-6%	0%	6%
CCN(c1ccc(OC)cc1)S(=O)(=O)c1nnc(NC(=O)COc2ccc(F)cc2)s1	-50%	27µM*	?	35µM*!	13%	-26%
CCN(CC)C(=O)[C@H]1C[C@H](CC(=O)NC/C=C(\C)CCC=C(C)C)C(=O)N2CCc3c([nH]c4cc(-c5ccco5)ccc34)[C@]12C	nt	-12%	-14	32µM*	?	nt
C#CCSc1nc2sc3c(c2c(=O)n1-c1cccc(OC)c1)CCN(C(C)=O)C3	?	nt	nt	89µM*	-3%	?
CCCOc1ccc(/C=C2\SC(=S)N(CC3CCCO3)C2=O)cc1 (stereo not drawn)	3.5µM*	-18%	-3	?	?	?
COc1cccc2c(=O)c(SC(F)(F)C(F)C(F)(F)F)c(C)[nH]c12 (stereo not drawn)	?	-5%	nt	-5%	12%	-1%
CCC(=O)N1CCc2cc(Br)cc(S(=O)(=O)N3CCCC(C(=O)Nc4cc(C)ccc4OC)C3)c21 (stereo not drawn)	-5%[59 µM]	nt	nt	-10%	10%	-11%
Cc1ccc(/C=C/C(=O)c2c(C)cc(C)[nH]c2=O)cc1	-4%[59 µM]	-2%	nt	-17%	-1%	6%
COc1ccc(Br)cc1S(=O)(=O)N1CCCC1	-1%[59 µM]	3µM*	?	?	?	6%
Cc1cc2c(cc3c(SCc4cccc(F)c4)nnc(C)n32)o1	?	nt	nt	-33%	13%	?
Cc1cc(C)c(NC(=O)C2=CCN(S(=O)(=O)c3ccc(F)cc3)CC2)c(C)c1	?	-9%	4	-19%	36%	2%
Cc1cc(C)n2c(Nc3c(C)cccc3C)c(CC(C)C)nc2n1	nt	-6%	2	nt	nt	nt
Cc1ccc(-n2c(-c3ccc(Cl)cc3)n[nH]c2=S)c(C)c1	5.6µM*	-8%	1	?	17%	11%[0.457 µM]
Cc1nc(S/C(=C/c2ccc(-c3ccc(C(=O)O)cc3)o2)C(=O)O)n[nH]1	11µM*	-11%	-70*	20µM*	?	10µM*
